The values that follow come from the supplement of paper PMC9492666.

Structures can show the parent of a compound that is named as a salt.
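Further: viability read by CCK-8 kit in 96-well plates, part of a combination screen pairing lipid-metabolism-targeting compounds with erastin.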

This assay concerns MDA-MB-231. The assay can be described thus: relative cell viability, compound + erastin, vs DMSO (fraction of DMSO control); higher = less growth inhibition. Conditions: 72 h.
Regarding `O=C(c1c2ccccc2cc2ccccc12)N1CCC(N2CCC[C@@H](C(=O)N3CCOCC3)C2)CC1` + CCOc1ccccc1-n1c(C(C)N2CCN(C(=O)COc3ccc(Cl)cc3)CC2)nc2ccccc2c1=O [erastin], the relative cell viability came out at 0.483.

For `COc1ccc2c(c1)c(CC(=O)O)c(C)n2C(=O)c1ccc(Cl)cc1` [Indometacin] + CCOc1ccccc1-n1c(C(C)N2CCN(C(=O)COc3ccc(Cl)cc3)CC2)nc2ccccc2c1=O [erastin], the relative cell viability came out at 0.639.

As to `O=C(Nc1cccnn1)N1CCC(=Cc2cccc(Oc3ccc(C(F)(F)F)cn3)c2)CC1` + CCOc1ccccc1-n1c(C(C)N2CCN(C(=O)COc3ccc(Cl)cc3)CC2)nc2ccccc2c1=O [erastin], the relative cell viability is 0.554.

For the compound `O=C1C=CC[C@@H]2[C@H]3CCCN4CCC[C@@H](CN12)[C@@H]34` [Sophocarpine] + CCOc1ccccc1-n1c(C(C)N2CCN(C(=O)COc3ccc(Cl)cc3)CC2)nc2ccccc2c1=O [erastin], the relative cell viability amounted to 0.856.

`NC(CO)C(=O)O` (racemic) [DL-Serine] + CCOc1ccccc1-n1c(C(C)N2CCN(C(=O)COc3ccc(Cl)cc3)CC2)nc2ccccc2c1=O [erastin]: the relative cell viability is 0.62.

Consider `CC[C@H]1[C@@H](O)[C@@H]2[C@H](CC[C@]3(C)[C@@H]([C@H](C)CCC(=O)O)CC[C@@H]23)[C@@]2(C)CC[C@@H](O)C[C@@H]12` [Obeticholic Acid] + CCOc1ccccc1-n1c(C(C)N2CCN(C(=O)COc3ccc(Cl)cc3)CC2)nc2ccccc2c1=O [erastin], for which the relative cell viability turned out to be 0.771.

As to `CC1(C)CC[C@]2(C(=O)O[C@@H]3O[C@H](CO)[C@@H](O)[C@H](O)[C@H]3O)CC[C@]3(C)C(=CC[C@@H]4[C@@]5(C)CC[C@H](O[C@@H]6O[C@H](C(=O)O)[C@@H](O)[C@H](O)[C@H]6O[C@@H]6O[C@H](CO)[C@@H](O)[C@H](O)[C@H]6O)C(C)(C)[C@@H]5CC[C@]43C)[C@@H]2C1` [Ginsenoside Ro] + CCOc1ccccc1-n1c(C(C)N2CCN(C(=O)COc3ccc(Cl)cc3)CC2)nc2ccccc2c1=O [erastin], the relative cell viability turned out to be 0.726.

With `COc1ccc([C@@H]2OC[C@H]3[C@@H]2CO[C@@H]3c2ccc(O[C@@H]3O[C@H](CO)[C@@H](O)[C@H](O)[C@H]3O)c(OC)c2)cc1OC` [Forsythin] + CCOc1ccccc1-n1c(C(C)N2CCN(C(=O)COc3ccc(Cl)cc3)CC2)nc2ccccc2c1=O [erastin], the relative cell viability was determined as 0.754.

For the compound `CCCc1c(OCCCOc2ccc(OCC(=O)O)cc2)ccc(C(C)=O)c1O` + CCOc1ccccc1-n1c(C(C)N2CCN(C(=O)COc3ccc(Cl)cc3)CC2)nc2ccccc2c1=O [erastin], the relative cell viability came out at 0.833.

Turning to `C=C(C)[C@@H]1CC[C@]2(CO)CC[C@]3(C)[C@H](CC[C@@H]4[C@@]5(C)CC[C@H](O)C(C)(C)[C@@H]5CC[C@]43C)[C@@H]12` [Betulin] + CCOc1ccccc1-n1c(C(C)N2CCN(C(=O)COc3ccc(Cl)cc3)CC2)nc2ccccc2c1=O [erastin], the relative cell viability turned out to be 0.32.

Consider `COc1ccc2[nH]cc(CCNC(C)=O)c2c1` [Melatonine] + CCOc1ccccc1-n1c(C(C)N2CCN(C(=O)COc3ccc(Cl)cc3)CC2)nc2ccccc2c1=O [erastin], for which the relative cell viability amounted to 0.693.

As to `CC[C@@H]1/C=C(\C)C[C@H](C)C[C@H](OC)[C@H]2O[C@@](O)(C(=O)C(=O)N3CCCC[C@H]3C(=O)O[C@H](/C(C)=C/[C@@H]3CC[C@@H](O)[C@H](OC)C3)[C@H](C)[C@@H](O)CC1=O)[C@H](C)C[C@@H]2OC` [Ascomycin] + CCOc1ccccc1-n1c(C(C)N2CCN(C(=O)COc3ccc(Cl)cc3)CC2)nc2ccccc2c1=O [erastin], the relative cell viability was determined as 0.303.

For the compound `CC(C)OC(=O)CCC/C=C\C[C@@H]1[C@@H](CC[C@@H](O)CCc2ccccc2)[C@H](O)C[C@@H]1O` [Latanoprost] + CCOc1ccccc1-n1c(C(C)N2CCN(C(=O)COc3ccc(Cl)cc3)CC2)nc2ccccc2c1=O [erastin], the relative cell viability worked out at 0.663.

In the case of `COc1ccc(/C=C/c2cc(O)cc(O[C@@H]3O[C@H](CO)[C@@H](O)[C@H](O)[C@H]3O)c2)cc1` [Deoxyrhapontin] + CCOc1ccccc1-n1c(C(C)N2CCN(C(=O)COc3ccc(Cl)cc3)CC2)nc2ccccc2c1=O [erastin], the relative cell viability stood at 0.699.

For the compound `N#Cc1c(O)c2c(-c3ccc(-c4ccccc4O)cc3)csc2[nH]c1=O` + CCOc1ccccc1-n1c(C(C)N2CCN(C(=O)COc3ccc(Cl)cc3)CC2)nc2ccccc2c1=O [erastin], the relative cell viability is 0.51.

For the compound `OC[C@H]1O[C@@H](Oc2cc(O)cc(/C=C/c3ccc(O)cc3)c2)[C@H](O)[C@@H](O)[C@@H]1O` [Polydatin] + CCOc1ccccc1-n1c(C(C)N2CCN(C(=O)COc3ccc(Cl)cc3)CC2)nc2ccccc2c1=O [erastin], the relative cell viability came to 0.601.

`O=C(CBr)c1ccc(O)cc1` [PTP Inhibitor I] + CCOc1ccccc1-n1c(C(C)N2CCN(C(=O)COc3ccc(Cl)cc3)CC2)nc2ccccc2c1=O [erastin]: the relative cell viability amounted to 0.64.

In the case of `CN(CCOc1ccc(CC2SC(=O)NC2=O)cc1)c1ccccn1` (stereo not given) [Rosiglitazone maleate] + CCOc1ccccc1-n1c(C(C)N2CCN(C(=O)COc3ccc(Cl)cc3)CC2)nc2ccccc2c1=O [erastin], the relative cell viability stood at 0.965.

`CN(C)c1cccc(-c2c3c(=O)n(-c4ccccc4Cl)[nH]c3cc(=O)n2C)c1` + CCOc1ccccc1-n1c(C(C)N2CCN(C(=O)COc3ccc(Cl)cc3)CC2)nc2ccccc2c1=O [erastin]: the relative cell viability is 1.23.

Take `CN(C)CCOC(=O)COc1ccc(Cl)cc1` [Meclofenoxate hydrochloride] + CCOc1ccccc1-n1c(C(C)N2CCN(C(=O)COc3ccc(Cl)cc3)CC2)nc2ccccc2c1=O [erastin]: the relative cell viability came to 0.81.
